Assay results as given in the supplement of paper PMC7724964.

T1: WDR74 1-387 WD40 (domain begin residue: 1, domain end residue: 387), Q6RFH5
T1 chain: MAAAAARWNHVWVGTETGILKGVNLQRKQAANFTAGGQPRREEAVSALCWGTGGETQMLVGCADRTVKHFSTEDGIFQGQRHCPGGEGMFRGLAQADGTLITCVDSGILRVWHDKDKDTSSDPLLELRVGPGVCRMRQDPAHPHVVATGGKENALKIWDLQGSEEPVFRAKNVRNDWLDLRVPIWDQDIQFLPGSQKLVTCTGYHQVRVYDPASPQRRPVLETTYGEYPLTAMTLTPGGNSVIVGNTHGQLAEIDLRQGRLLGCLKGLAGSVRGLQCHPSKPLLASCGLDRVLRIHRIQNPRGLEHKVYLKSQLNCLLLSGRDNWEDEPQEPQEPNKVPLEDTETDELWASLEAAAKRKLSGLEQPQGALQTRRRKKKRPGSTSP


The binders below were run against WDR5 20-334 WD40 (domain begin residue: 20, domain end residue: 334), P61964 (assay: phage ELISA signal ratio (GST-PRM binding over GST background); higher = stronger binding of peptide-phage to the PRM).
How it was run: (§1)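 Each value is the phage ELISA signal on the glutathione S-transferase (GST)-domain fusion divided by the signal on GST alone. Human peptide recognition domains were expressed in 96-well plates, fused to the C-terminus of GST, and selected against an M13 phage library carrying randomized, cysteine-free, glycine-flanked hexadecapeptides on the gene-8 major coat protein. After five selection rounds, approximately 48 individual clones from rounds 4 and 5 were tested by phage ELISA, and positive clones were sequenced.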

**Q.** How did the “phage ELISA signal ratio” value turn out when QRTMAWKSEDHLMPQS was run?
**A.** 14.9

**Q.** How did the “phage ELISA signal ratio” value turn out when EYHPRWGYIMAQASDS was run?
**A.** 11

**Q.** How did the “phage ELISA signal ratio” value turn out when GRWVPVQDVPRFEIED was run?
**A.** 19

**Q.** Which “phage ELISA signal ratio” value does the source give for AARTQWYLAAVAEQAP here?
**A.** 12.9

**Q.** For GRWVPWDQNVTTSDES, which “phage ELISA signal ratio” value is on record?
**A.** 23.4

**Q.** Which “phage ELISA signal ratio” value does the source give for QQVFQDHSNHQMMISR here?
**A.** 14

**Q.** With RTEPYVHQQPTPQAPA as the binder, how does the “phage ELISA signal ratio” value read?
**A.** 12.4

**Q.** With AARTHAQEYHKGIMAS as the binder, how does the “phage ELISA signal ratio” value read?
**A.** 21.6

**Q.** Which “phage ELISA signal ratio” value does the source give for SARTGYDNYLKPSSQQ here?
**A.** 22

**Q.** For PRYKPHNRTEPVPLMA, which “phage ELISA signal ratio” value is on record?
**A.** 18.7

**Q.** How did the “phage ELISA signal ratio” value turn out when FELAGRWEPLMMYEWV was run?
**A.** 12.8

**Q.** Which “phage ELISA signal ratio” value does the source give for RTEYLNWQEHRTVSKE here?
**A.** 11

**Q.** PEQERINRKTYQMVSR was tested. Which “phage ELISA signal ratio” value did it give?
**A.** 13

**Q.** With GAARTQGVEWHSQHSH as the binder, how does the “phage ELISA signal ratio” value read?
**A.** 14.9

**Q.** With RTDPEQYQRTMMVPRG as the binder, how does the “phage ELISA signal ratio” value read?
**A.** 12.1

**Q.** Which “phage ELISA signal ratio” value does the source give for ETQDPPEVRQYTMVSR here?
**A.** 13.8

**Q.** Which “phage ELISA signal ratio” value does the source give for QRTMAWKSENHLMPHS here?
**A.** 16.4

**Q.** For RWEPHAWQADQVEATK, which “phage ELISA signal ratio” value is on record?
**A.** 14

**Q.** With ARTWYMHQQEAMADQK as the binder, how does the “phage ELISA signal ratio” value read?
**A.** 26.3

**Q.** With IKETAHMDERPKMISR as the binder, how does the “phage ELISA signal ratio” value read?
**A.** 15.8

**Q.** Which “phage ELISA signal ratio” value does the source give for VPSLVMPQDQPVMVSR here?
**A.** 12.8

**Q.** SARTSHWVPMEWNHLQ was tested. Which “phage ELISA signal ratio” value did it give?
**A.** 14

**Q.** For KKPVPMRWEHTYTETM, which “phage ELISA signal ratio” value is on record?
**A.** 20.2

**Q.** Which “phage ELISA signal ratio” value does the source give for SARSEPYPSTNFTWTH here?
**A.** 25.7

Target: T1, WDR74 1-387 WD40 (domain begin residue: …
Assay: as above
How it was run: as §1

**Q.** For WHWPELQDLMSIGMDE, which “phage ELISA signal ratio” value is on record?
**A.** 2.99

**Q.** How did the “phage ELISA signal ratio” value turn out when DWFSSIIEAERQPVAD was run?
**A.** 5.4

**Q.** QIWSLWVEGMMYQPDN was tested. Which “phage ELISA signal ratio” value did it give?
**A.** 2.75

**Q.** For WEAIWDDMLTVQMPMA, which “phage ELISA signal ratio” value is on record?
**A.** 5

**Q.** Which “phage ELISA signal ratio” value does the source give for DMWAMWHEWVEQEPQD here?
**A.** 2.88
